# Measured values published in PubChem BioAssay.
# For some assays here: Potency and affinity values are given separately. Results filed as inconclusive are left out. The source made the active and inactive calls.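 Rule for the calls, unless noted: active = fitted dose curve reaches 40% lysis signal rise at or below the highest valid concentration tested for that sample; inconclusive = flat fit between 30% and 70%, or poor curve fit; inactive = signal falls, stays flat within 30%, or no crossing.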
# What was measured:
# [1] = Cryptococcus neoformans growth inhibition, dose response, Alamar Blue, cherry-picks (AID 686998;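 active = falling signal with fitted half-maximal potency no higher than twice the top valid tested dose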)
# [2] = inducers of Cryptococcus neoformans cell lysis, dose response, AK release luminescence, cherry-picks (AID 687000);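 note: luminescent detection of adenylate kinase leaking from lysed yeast; 0% = median neutral control signal and 100% = double that signal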
# [3] = HepG2 cell cytotoxicity, dose response, cytotoxicity control, cherry-picks, set 2 (AID 687002;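 active = a dose-response fit showing signal loss, with half-maximal concentration no higher than twice the top tested dose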)
# [4] = binders of probe aFSTL3 on microarray, primary screen, stem cell growth factor project, biochemical, small-molecule microarray, fluorescence 635/667 (AID 1064); details: higher = more signal;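 note: measures binding of the biotinylated anti-FSTL3 antibody to printed compounds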
# [5] = binders from COS7 lysate, DM2A8 probe, primary screen, torsin A project, cell lysate, small-molecule microarray, fluorescence 635/667 (AID 1065); details: higher = more signal, COS7 lysate expressing mutant human TOR1A
# [6] = binders of probe aFGF2 on microarray, primary screen, stem cell growth factor project, biochemical, small-molecule microarray, fluorescence 635/667 (AID 1067); details: higher = more signal;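 note: measures binding of biotinylated aFGF2 protein to printed compounds on slides; z-score merges feature fluorescence and signal-to-noise across triplicate slides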
# [7] = binders of probe aFGF10 on microarray, primary screen, stem cell growth factor project, biochemical, small-molecule microarray, fluorescence 635/667 (AID 1071); details: higher = more signal;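 note: score merges 667 nm spot intensity and signal to noise from triplicate slides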
# [8] = biological target: Neurogenic locus notch homolog protein 2 (Homo sapiens) (UniProt Q04721); assay: Notch2 binders on small-molecule microarrays, primary screen, biochemical, small-molecule microarray, 635 nm fluorescence, stem cell growth factors (AID 1073); details: Notch2 binding, higher = more signal
# [9] = biological target: Pro-neuregulin-1, membrane-bound isoform (Homo sapiens) (UniProt Q02297); assay: NRG1 binders on small-molecule microarrays, primary screen, psychiatric disease protein project, biochemical, small-molecule microarray, fluorescence 635/667 (AID 1075); details: NRG1 binding, 635 nm fluorescence, higher = more signal;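 note: score combines 667 nm spot fluorescence with signal to noise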
# [10] = system: Neuregulin-1 EGF-like domain; assay: binders of neuregulin-1 EGF-like domain, primary screen, biochemical, small-molecule microarray, 635 nm fluorescence (AID 1081); details: small-molecule microarray binding, higher = more signal;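 note: binding of the protein to compounds printed on small-molecule microarray slides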
# [11] = FRG1 promoter luciferase signal modulators, primary screen, FRG1 inhibition for FSHD, cell-based, C2C12 myotubes, firefly/Renilla luciferase, luminescence (AID 1084); details: higher = more signal, called active from +8 up or from −8 down
# [12] = binders of probe aFST on microarray, primary screen, stem cell growth factor project, biochemical, small-molecule microarray, fluorescence 635/667 (AID 1086); details: higher = more signal;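 note: score merges 667 nm fluorescence with signal-to-noise of each printed compound spot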
# [13] = binders of probe aHhip on microarray, primary screen, stem cell growth factor project, biochemical, small-molecule microarray, fluorescence 635/667 (AID 1087); details: higher = more signal;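 note: score merges spot fluorescence at 667nm with spot signal to noise ratio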
# [14] = system: PRMT1 (protein arginine N-methyltransferase 1); assay: PRMT1 binders on small-molecule microarrays, primary screen, biochemical, small-molecule microarray, 635 nm fluorescence (AID 1088); details: small-molecule microarray binding, higher = more signal;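 note: binding of Prmt1 protein to compounds spotted on small-molecule microarray slides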
# [15] = yeast growth modulation, basal conditions, primary screen, YJM789 clinical isolate, OD600, 24 h (AID 1089);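 note: growth of clinical yeast isolate S. cerevisiae YJM 789 seeded 1000 cells per well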; details: S. cerevisiae YJM789 growth, higher = more signal, called active from +8 up or from −8 down
# [16] = fission yeast growth modulation, primary screen, strain 972, OD600, 24 h, no modulator (AID 1090);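 note: basal condition with compound alone and no growth modifier present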; details: S. pombe 972 growth, higher = more signal, called active from +8 up or from −8 down
# [17] = S. cerevisiae growth modulation with rapamycin, primary screen, strain BY4716, OD600, 96 h (AID 1091); details: higher = more signal, called active from +8 up or from −8 down
# [18] = biological target: Torsin-1A-interacting protein 2 (Homo sapiens) (UniProt Q8NFQ8); assay: LULL1 binders on small-molecule microarray, primary screen, cell lysate, human LULL1 lysate, 635/667 nm fluorescence (AID 1092); details: hLULL1 lysate binding, 635 nm fluorescence, higher = more signal;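 note: probe is lysate of COS7 cells overexpressing human LULL1; score merges per-feature 667 nm fluorescence with signal-to-noise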
# [19] = E. coli growth modulation, two-sided OD650, primary screen, E. coli filamentation project, strain DRC41, 24 h (AID 1093); details: OD650, 24 h, higher = more signal, called active from +8 up or from −8 down;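 note: MC1000 strain lacking acrAB efflux and sulA so SOS filamentation is blocked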
# Sequence of Torsin-1A-interacting protein 2 (Homo sapiens) (Q8NFQ8 whole entry, looked up): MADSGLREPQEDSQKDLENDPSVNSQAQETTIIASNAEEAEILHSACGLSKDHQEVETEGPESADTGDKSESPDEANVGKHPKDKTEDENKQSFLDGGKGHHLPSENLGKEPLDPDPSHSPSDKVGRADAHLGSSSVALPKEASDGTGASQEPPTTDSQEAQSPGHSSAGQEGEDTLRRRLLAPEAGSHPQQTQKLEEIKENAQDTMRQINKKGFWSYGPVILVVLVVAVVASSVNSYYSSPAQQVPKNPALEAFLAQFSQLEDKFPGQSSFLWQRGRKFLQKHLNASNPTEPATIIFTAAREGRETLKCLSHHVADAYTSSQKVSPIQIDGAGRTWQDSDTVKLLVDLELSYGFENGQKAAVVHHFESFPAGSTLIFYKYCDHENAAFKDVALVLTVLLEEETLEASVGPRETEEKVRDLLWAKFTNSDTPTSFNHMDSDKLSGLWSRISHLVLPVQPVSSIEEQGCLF
# Sequence of Pro-neuregulin-1, membrane-bound isoform (Homo sapiens) (Q02297 whole entry, looked up, the tested form may be a part, canonical isoform): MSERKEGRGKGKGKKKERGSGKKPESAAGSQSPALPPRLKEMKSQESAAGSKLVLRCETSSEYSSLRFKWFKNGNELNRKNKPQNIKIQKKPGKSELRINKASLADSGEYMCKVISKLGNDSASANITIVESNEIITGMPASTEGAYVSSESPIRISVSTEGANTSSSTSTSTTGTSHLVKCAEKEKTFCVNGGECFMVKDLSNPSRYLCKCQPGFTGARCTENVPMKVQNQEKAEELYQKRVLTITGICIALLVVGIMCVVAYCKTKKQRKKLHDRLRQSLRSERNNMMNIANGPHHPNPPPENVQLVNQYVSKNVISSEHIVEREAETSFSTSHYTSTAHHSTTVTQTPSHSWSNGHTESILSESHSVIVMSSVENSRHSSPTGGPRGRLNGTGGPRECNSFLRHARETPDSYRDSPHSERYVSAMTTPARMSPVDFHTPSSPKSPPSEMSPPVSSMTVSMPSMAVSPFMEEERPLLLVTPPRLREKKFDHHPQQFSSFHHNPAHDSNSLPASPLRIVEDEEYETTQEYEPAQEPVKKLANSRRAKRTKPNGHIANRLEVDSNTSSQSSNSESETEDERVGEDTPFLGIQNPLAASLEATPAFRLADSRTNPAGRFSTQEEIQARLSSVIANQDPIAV
# Sequence of Neurogenic locus notch homolog protein 2 (Homo sapiens) (Q04721 whole entry, looked up, canonical isoform): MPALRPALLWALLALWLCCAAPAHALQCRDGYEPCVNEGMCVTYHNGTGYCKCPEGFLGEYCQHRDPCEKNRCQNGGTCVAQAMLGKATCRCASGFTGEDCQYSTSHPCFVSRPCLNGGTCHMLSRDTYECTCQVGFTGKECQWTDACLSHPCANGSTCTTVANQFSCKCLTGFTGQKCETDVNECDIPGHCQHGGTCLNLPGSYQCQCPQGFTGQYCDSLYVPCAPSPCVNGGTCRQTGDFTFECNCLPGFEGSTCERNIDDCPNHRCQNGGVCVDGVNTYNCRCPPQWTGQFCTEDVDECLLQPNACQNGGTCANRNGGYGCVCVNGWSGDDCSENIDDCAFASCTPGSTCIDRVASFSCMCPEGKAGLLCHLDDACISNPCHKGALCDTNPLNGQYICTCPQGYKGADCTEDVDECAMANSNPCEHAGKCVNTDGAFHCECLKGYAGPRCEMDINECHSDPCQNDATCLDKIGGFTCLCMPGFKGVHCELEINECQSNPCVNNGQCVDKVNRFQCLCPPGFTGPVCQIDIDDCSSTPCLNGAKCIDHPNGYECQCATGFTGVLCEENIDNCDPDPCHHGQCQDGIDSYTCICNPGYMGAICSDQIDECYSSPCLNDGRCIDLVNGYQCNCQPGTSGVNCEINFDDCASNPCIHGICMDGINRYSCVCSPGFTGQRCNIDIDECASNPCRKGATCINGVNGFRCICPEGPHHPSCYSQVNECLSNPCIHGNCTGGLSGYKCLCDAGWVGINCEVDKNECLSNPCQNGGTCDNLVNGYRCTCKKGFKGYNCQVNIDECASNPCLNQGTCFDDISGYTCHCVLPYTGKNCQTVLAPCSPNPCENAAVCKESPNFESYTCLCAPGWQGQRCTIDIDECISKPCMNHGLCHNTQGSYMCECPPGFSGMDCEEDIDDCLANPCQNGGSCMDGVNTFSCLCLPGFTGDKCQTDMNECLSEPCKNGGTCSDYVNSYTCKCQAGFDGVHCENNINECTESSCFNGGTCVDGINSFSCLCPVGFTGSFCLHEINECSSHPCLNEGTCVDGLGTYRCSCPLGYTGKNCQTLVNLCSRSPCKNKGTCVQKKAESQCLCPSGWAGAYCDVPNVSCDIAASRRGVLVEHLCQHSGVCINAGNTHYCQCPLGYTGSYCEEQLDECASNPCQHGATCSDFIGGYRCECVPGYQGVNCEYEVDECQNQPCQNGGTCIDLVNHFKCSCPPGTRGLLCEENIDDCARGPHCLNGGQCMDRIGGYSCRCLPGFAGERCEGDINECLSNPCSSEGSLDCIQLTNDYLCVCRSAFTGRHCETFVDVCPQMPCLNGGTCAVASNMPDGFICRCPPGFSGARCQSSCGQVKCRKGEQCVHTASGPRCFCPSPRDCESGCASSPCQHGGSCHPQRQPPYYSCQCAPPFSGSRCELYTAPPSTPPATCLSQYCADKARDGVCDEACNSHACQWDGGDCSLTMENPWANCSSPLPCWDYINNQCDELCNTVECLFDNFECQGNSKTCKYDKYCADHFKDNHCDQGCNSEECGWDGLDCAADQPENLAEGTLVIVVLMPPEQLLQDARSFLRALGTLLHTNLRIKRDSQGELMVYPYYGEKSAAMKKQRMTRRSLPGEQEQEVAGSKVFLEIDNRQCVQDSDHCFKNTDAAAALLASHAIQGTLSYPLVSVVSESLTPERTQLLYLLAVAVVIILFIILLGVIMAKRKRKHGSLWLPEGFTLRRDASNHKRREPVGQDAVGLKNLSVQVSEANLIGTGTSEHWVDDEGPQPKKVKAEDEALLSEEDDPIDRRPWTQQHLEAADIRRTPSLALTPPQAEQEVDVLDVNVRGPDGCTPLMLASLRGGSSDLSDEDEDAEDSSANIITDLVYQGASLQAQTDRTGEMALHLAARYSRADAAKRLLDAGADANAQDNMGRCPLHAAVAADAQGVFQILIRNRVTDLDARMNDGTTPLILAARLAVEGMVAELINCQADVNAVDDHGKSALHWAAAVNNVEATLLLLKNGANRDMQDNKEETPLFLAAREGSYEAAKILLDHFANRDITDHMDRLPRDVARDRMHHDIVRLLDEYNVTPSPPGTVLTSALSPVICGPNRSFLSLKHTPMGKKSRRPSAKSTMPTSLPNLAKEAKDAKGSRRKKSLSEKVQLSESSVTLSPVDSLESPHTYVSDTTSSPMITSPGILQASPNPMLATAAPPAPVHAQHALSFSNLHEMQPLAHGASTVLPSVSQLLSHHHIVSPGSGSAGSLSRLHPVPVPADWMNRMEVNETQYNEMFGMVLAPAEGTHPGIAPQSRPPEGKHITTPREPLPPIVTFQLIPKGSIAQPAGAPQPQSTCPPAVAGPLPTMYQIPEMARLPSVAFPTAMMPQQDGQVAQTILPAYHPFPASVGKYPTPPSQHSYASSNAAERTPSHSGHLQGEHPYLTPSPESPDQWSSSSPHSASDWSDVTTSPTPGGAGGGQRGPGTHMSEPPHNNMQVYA
structure (smiles),measurement,setting,value
CCNC(=O)Nc1ccc2c(c1)C(=O)N(C)[C@H]1CC[C@H](CC(=O)Nc3ccccc3F)O[C@@H]1CO2,outcome,[1],inactive
same,outcome,[2],inactive
same,outcome,[3],inactive
COc1ccc([Si](C)(C)[C@@H]2[C@@H](CC(=O)N3CCC[C@H]3CO)O[C@]3(C(=O)N(Cc4ccc(I)cc4)c4ccccc43)[C@H]2C)cc1,composite z-score,[4],0.035
same,composite z-score,[5],0.356
same,composite z-score,[6],-0.142
same,composite z-score,[7],0.254
same,composite z-score,[8],0.806
same,composite z-score,[9],0.805
same,composite z-score,[10],1.22
same,z-score,[11],-1.71 (inactive)
same,composite z-score,[12],0.357
same,composite z-score,[13],0.281
same,composite z-score,[14],1.56
same,z-score,[15],-1.41 (inactive)
same,z-score,[16],-0.398 (inactive)
same,z-score,[17],-0.309 (inactive)
same,composite z-score,[18],1.53
same,z-score,[19],2.22 (inactive)
CCCCC(=C=CC[C@H](O)c1cccc(OCCO)c1)CCO,composite z-score,[4],-0.0452
same,composite z-score,[5],-0.0768
same,composite z-score,[6],-0.0976
same,composite z-score,[7],-0.662
same,composite z-score,[8],-0.854
same,composite z-score,[9],0.52
same,composite z-score,[10],0.519
same,z-score,[11],0.125 (inactive)
same,composite z-score,[12],-0.101
same,composite z-score,[13],0.0623
same,composite z-score,[14],-0.19
same,z-score,[15],0.166 (inactive)
same,z-score,[16],-0.486 (inactive)
same,z-score,[17],-1.16 (inactive)
same,composite z-score,[18],1.33
same,z-score,[19],1.11 (inactive)
O=C1O[C@@H](c2ccccc2)[C@@H](c2ccccc2)N2[C@@H](c3ccc(OCCO)cc3)[C@]3(C(=O)Nc4ccc(C#CC5(O)CCCCCC5)cc43)[C@@H](C(=O)NC[C@H](O)c3ccccc3)[C@H]12,composite z-score,[4],0.0882
same,composite z-score,[5],1
same,composite z-score,[6],-0.0258
same,composite z-score,[7],1.06
same,composite z-score,[8],1.42
same,composite z-score,[9],1.43
same,composite z-score,[10],1.26
same,z-score,[11],-0.222 (inactive)
same,composite z-score,[12],0.934
same,composite z-score,[13],-0.191
same,composite z-score,[14],1.55
same,z-score,[15],1.24 (inactive)
same,z-score,[16],1.21 (inactive)
same,z-score,[17],5.49 (inactive)
same,composite z-score,[18],2.3
same,z-score,[19],3.13 (inactive)
COC(=O)c1c(CC[C@@H](CO)NC(=O)Nc2ccc(OC)cc2)oc(C(=O)Cc2ccccc2)c1C(=O)OC,composite z-score,[4],-0.211
same,composite z-score,[5],0.469
same,composite z-score,[6],-0.0924
same,composite z-score,[7],0.411
same,composite z-score,[8],0.704
same,composite z-score,[9],0.191
same,composite z-score,[10],1.03
same,z-score,[11],-0.814 (inactive)
same,composite z-score,[12],-0.0409
same,composite z-score,[13],-0.0672
same,composite z-score,[14],0.477
same,z-score,[15],1.54 (inactive)
same,z-score,[16],-1.21 (inactive)
same,z-score,[17],2.23 (inactive)
same,composite z-score,[18],0.478
same,z-score,[19],1.85 (inactive)
C=C[C@H](OC)[C@@H](OC(=O)Nc1ccc(OC)cc1)c1ccc(OC)c(O)c1,composite z-score,[4],1.46
same,composite z-score,[5],-0.68
same,composite z-score,[6],-0.209
same,composite z-score,[7],-1.29
same,composite z-score,[8],-2.83
same,composite z-score,[9],0.272
same,composite z-score,[10],0.843
same,z-score,[11],1.51 (inactive)
same,composite z-score,[12],-1.11
same,composite z-score,[13],-0.487
same,composite z-score,[14],-1.07
same,z-score,[15],0.698 (inactive)
same,z-score,[16],-0.133 (inactive)
same,z-score,[17],0.551 (inactive)
same,composite z-score,[18],-0.0649
same,z-score,[19],2.09 (inactive)
CC(C)NC(=O)Nc1ccc2c(c1)C(=O)N([C@@H](C)CO)C[C@H](C)[C@@H](CN(C)Cc1ccc3c(c1)OCO3)OCCCC[C@@H](C)O2,outcome,[1],inactive
same,outcome,[2],inactive
same,outcome,[3],inactive
COc1cccc(-c2cn(CC[C@@H]3CC[C@@H](NC(C)=O)[C@H](CO)O3)nn2)c1,outcome,[1],inactive
same,outcome,[2],inactive
same,outcome,[3],inactive
C[C@H]1CCCCO[C@H](CN(C)C(=O)Nc2ccc(F)cc2)[C@@H](C)CN([C@@H](C)CO)C(=O)c2cc(NS(=O)(=O)c3ccc(Cl)cc3)ccc2O1,outcome,[1],inactive
same,outcome,[2],inactive
same,outcome,[3],inactive
C[C@@H]1CN([C@H](C)CO)C(=O)c2cccc(NC(=O)Nc3ccccc3)c2O[C@@H]1CN(C)Cc1ccc(Cl)c(Cl)c1,outcome,[1],inactive
same,outcome,[2],inactive
same,outcome,[3],inactive
CNC(=O)C[C@H]1CC[C@H]2[C@@H](COc3ccc(NC(=O)Nc4cccc(C#N)c4)cc3C(=O)N2C)O1,outcome,[1],inactive
same,outcome,[2],inactive
same,outcome,[3],inactive
N#Cc1ccc(-c2ccc3c(c2)[C@H]2[C@H](CCN2C(=O)Cc2ccccc2)[C@@H](CO)N3)cc1,outcome,[1],inactive
same,outcome,[2],inactive
same,outcome,[3],inactive
C[C@@H]1CN([C@@H](C)CO)C(=O)c2cccc(NS(C)(=O)=O)c2O[C@@H]1CN(C)C(=O)Nc1ccc2c(c1)OCO2,outcome,[1],inactive
same,outcome,[2],inactive
same,outcome,[3],inactive
COc1cccc(S(=O)(=O)Nc2ccc3c(c2)OC[C@H](C)NC[C@@H](C)[C@H](OC)CN(C)C3=O)c1,outcome,[1],inactive
same,outcome,[2],inactive
same,outcome,[3],inactive
O=S(=O)(c1ccc(F)cc1)N1C[C@@H]2[C@H](c3ccccc31)[C@@H](CO)N2Cc1ccccc1Cl,outcome,[1],inactive
same,outcome,[2],inactive
same,outcome,[3],inactive
COc1ccc(C#Cc2ccc3c(c2)O[C@@H](CN(C)C(C)=O)[C@@H](C)CN([C@H](C)CO)S3(=O)=O)cc1,outcome,[1],inactive
same,outcome,[2],inactive
same,outcome,[3],inactive
C[C@@H](NC(=O)C[C@@H]1CC[C@H]2[C@@H](COC[C@@H](O)CN2Cc2cc(F)ccc2F)O1)c1ccccc1,outcome,[1],inactive
same,outcome,[2],inactive
same,outcome,[3],inactive
C[C@@H](NC(=O)C[C@@H]1CC[C@@H]2[C@H](COC[C@H](O)CN2Cc2cc(F)ccc2F)O1)c1ccccc1,outcome,[1],inactive
same,outcome,[2],inactive
same,outcome,[3],inactive
CC1CCCCN1C(=O)CSc1nc(C2CC2)nc2c1cnn2-c1ccccc1 (stereo not given),outcome,[1],inactive
same,outcome,[2],inactive
same,outcome,[3],inactive
CC(C)NC(=O)Nc1ccc2c(c1)CC(=O)N([C@H](C)CO)C[C@H](C)[C@H](CN(C)S(=O)(=O)c1ccc(Cl)cc1)O2,outcome,[1],inactive
same,outcome,[2],inactive
same,outcome,[3],inactive
C[C@H]1CN([C@@H](C)CO)S(=O)(=O)c2ccc(C#Cc3ccccn3)cc2O[C@@H]1CN(C)Cc1ccccc1,outcome,[1],inactive
same,outcome,[2],inactive
same,outcome,[3],inactive
CC(C)(C)c1ccc(OCC(=O)NC(c2ccccc2)c2ccccc2)cc1,outcome,[1],inactive
same,outcome,[2],inactive
same,outcome,[3],inactive
CC(C)NC(=O)Nc1ccc2c(c1)CC(=O)N([C@@H](C)CO)C[C@@H](C)[C@@H](CN(C)Cc1ccc(Oc3ccccc3)cc1)O2,outcome,[1],inactive
same,outcome,[2],inactive
same,outcome,[3],inactive
CNC(=O)CN(c1ccc(C)cc1)S(=O)(=O)c1ccccc1,outcome,[1],inactive
same,outcome,[2],inactive
same,outcome,[3],inactive
CC(C)CC#Cc1ccc2c(c1)O[C@@H](CN(C)C(=O)C1CCC1)[C@@H](C)CN([C@H](C)CO)S2(=O)=O,outcome,[1],inactive
same,outcome,[2],inactive
same,outcome,[3],inactive
CO[C@@H](CN(C)Cc1cc(F)ccc1F)[C@@H](C)CN([C@H](C)CO)S(=O)(=O)c1ccc(F)cc1,outcome,[1],inactive
same,outcome,[2],inactive
same,outcome,[3],inactive
C[C@H](CO)N1C[C@H](C)[C@@H](CN(C)Cc2ccncc2)Oc2ccc(NC(=O)CCC(F)(F)F)cc2C1=O,outcome,[1],inactive
same,outcome,[2],inactive
same,outcome,[3],inactive
Cc1cccc(C)c1NC(=O)C(CCc1ccccc1)N1CCC(c2ccccc2)CC1 (stereo not given),outcome,[1],inactive
same,outcome,[2],inactive
same,outcome,[3],inactive
C[C@@H]1CN([C@@H](C)CO)C(=O)c2cc(NS(=O)(=O)c3ccc(F)cc3)ccc2O[C@@H](C)CCCCO[C@H]1CN(C)S(=O)(=O)c1ccc(F)cc1,outcome,[1],inactive
same,outcome,[2],inactive
same,outcome,[3],inactive
C[C@@H]1CN([C@@H](C)CO)S(=O)(=O)c2ccc(C#CC3CC3)cc2O[C@H]1CN(C)CC1CCOCC1,outcome,[1],inactive
same,outcome,[2],inactive
same,outcome,[3],inactive
